Reference: the supplement of paper PMC12636033
± gives the standard deviation of the averaged measurements. In all, about 33,000 sequences were measured (“E-score (rank enrichment, -0.5 to 0.5)”: median about -0.0028, highest 2% from about 0.23 on). This excerpt belongs to a sample that is enriched for the highest values.

These sequences were tested on 2Sb-muMax20 (muMax20 with two 1,3-bis(methyl)benzene Cys staples, A13C/A17C and Q88C/A92C, C-terminal Lys) (assay: PBM 8-mer E-score (E-score (rank enrichment, -0.5 to 0.5)); higher = stronger preferential binding).
Procedure: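 Protein binding microarray (universal PBM chip covering all 10-mers in fixed probe flanks) with chemically synthesized human Max(13-93) bHLH-LZ analogs (not full-length Max) bearing noncanonical residues (hArg, Tha, Aib, Nle at 65) and aromatic Cys staples. Read-out per 8-mer (and its reverse complement): E-score (rank-based enrichment, -0.5 to 0.5) and Z-score of median probe intensity.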

Sequence	PBM 8-mer E-score
GACTTTCC	-0.0524 ± 0.043
ACGGTCAG	-0.313 ± 0.0032
CGCTATTA	-0.0606 ± 0.018
CCCATCAA	0.12 ± 0.019
ATCCACCG	-0.1554 ± 0.001
AATTAATA	0.217 ± 0.011
CGCTGTAA	-0.00707 ± 0.013
AACAAATA	0.269 ± 0.024
AATTAGCT	0.164 ± 0.022
AGACGTGA	0.0177 ± 0.032
GAGTCAGA	-0.0579 ± 0.039
TAAGATAA	0.0702 ± 0.044
AGTATCTA	0.329 ± 0.0077
CGCTCGAG	0.136 ± 0.036
CCACCCCC	-0.0738 ± 0.041
AACTTGGA	0.0353 ± 0.027
ATTCGGCA	-0.0961 ± 0.057
ACCACGTA	-0.0697 ± 0.045
AGACGTGC	-0.124 ± 0.021
AGGGGCAC	-0.0355 ± 0.044
CCTTTATA	0.0289 ± 0.054
ATCCCCTG	0.114 ± 0.01
AAATAACG	0.273 ± 0.017
AGTCTCTG	-0.178 ± 0.037
CCCAAGTA	0.209 ± 0.045

Sequence	PBM 8-mer E-score
CATTAATA	0.148 ± 0.024
GTTGATTA	0.259 ± 0.0094
AAGGCAAT	0.0342 ± 0.0041
CACTAGAG	-0.0261 ± 0.065
TGAAGAAA	-0.0313 ± 0.065
AGTTCAAA	-0.0257 ± 0.13
CGTTTAGC	0.00586 ± 0.16
AATATATA	0.162 ± 0.015
TGCCCAAA	-0.17 ± 0.028
ACGTATGC	0.238 ± 0.066
ACCCCAAC	0.217 ± 0.019
AGATTTTG	0.0113 ± 0.012
GTTGTCTA	-0.0541 ± 0.029
ACCTTCCG	0.156 ± 0.054
ATATTCCC	0.159 ± 0.065
AGGGCGGA	-0.228 ± 0.016
TACATCGA	0.106 ± 0.022
AAACCGTT	-0.108 ± 0.016
ACAACCCC	0.237 ± 0.088
CATCGTTC	-0.12 ± 0.012
AAGCAATT	0.187 ± 0.017
ATTTGGGC	0.102 ± 0.069
CCTACAAG	-0.0983 ± 0.063
ACCCCAGC	0.162 ± 0.054
ACGTGTGA	0.0598 ± 0.014

Sequence	PBM 8-mer E-score
CCACCCTA	0.189 ± 0.0062
GGGGGATA	0.0584 ± 0.079
ACTCTTTG	0.0269 ± 0.0091
CCTCTGGC	-0.104 ± 0.017
AACATGTA	0.258 ± 0.027
GCACACAC	-0.0369 ± 0.062
ACCTTGCA	0.0732 ± 0.0055
TTAGCAAA	0.1884 ± 0.00076
ATGGGGCG	0.305 ± 0.011
GAACCACC	-0.0303 ± 0.047
TAGAACGA	0.0786 ± 0.036
AGATGATC	-0.147 ± 0.013
AAGTATAC	0.236 ± 0.038
ACTACTAG	0.241 ± 0.027
ATCTCTGC	0.124 ± 0.041
CGTCAATA	-0.0166 ± 0.034
AGGAGGGG	0.297 ± 0.06
AAAATATG	0.143 ± 0.05
CGCCCCCC	-0.286 ± 0.14
GGTTTGTA	0.0375 ± 0.026
CGGTATAA	0.127 ± 0.043
GCCCCTAA	0.245 ± 0.038
ATGAGGGG	0.267 ± 0.0094
CGTATACG	0.341 ± 0.027
ATTAATGA	0.278 ± 0.055

Sequence	PBM 8-mer E-score
ATAACTTC	0.1632 ± 0.00065
AGAGGCCC	-0.0713 ± 0.025
CTATTAGC	0.0397 ± 0.078
CGCTACTC	-0.172 ± 0.031
CACGTGGC	0.317 ± 0.015
AACGTGGA	0.0893 ± 0.031
CGAATCAA	0.2677 ± 0.00054
GGAAACAA	0.133 ± 0.078
ATGGTTAC	-0.0452 ± 0.019
AAAATGAC	0.134 ± 0.0081
AAGGAATC	-0.0571 ± 0.08
AAAAGCTC	-0.0474 ± 0.048
AAATACAT	0.241 ± 0.058
CCAAACTA	0.234 ± 0.0031
GATATTAA	0.123 ± 0.014
GTGGAGCA	-0.0959 ± 0.032
ATATTTAC	0.22 ± 0.028
AATAGTTA	0.166 ± 0.0059
CCTCATTC	0.0874 ± 0.052
AGTGGGAG	-0.0115 ± 0.017
CACGTGGA	0.383 ± 0.029
CTTGGGCA	0.0256 ± 0.03
AAGGTATT	0.0792 ± 0.027
GTCGATTA	-0.0254 ± 0.015
GAGGATGA	0.0986 ± 0.081

Sequence	PBM 8-mer E-score
GCTAGGTA	-0.0432 ± 0.18
CACACCTC	0.11 ± 0.0036
GATATATA	0.152 ± 0.015
ATCACGCC	0.0526 ± 0.033
CACGGCAC	-0.198 ± 0.045
ATACGTTG	0.11 ± 0.057
AAACCTAC	0.279 ± 0.06
CGCGACCG	-0.221 ± 0.029
AGGAACTG	-0.188 ± 0.049
AGGGGCCA	0.0356 ± 0.053
CCTTATTC	-0.00564 ± 0.062
GCATCTGA	-0.135 ± 0.0046
CAGGCAGC	-0.163 ± 0.015
ATTAGGTC	0.0763 ± 0.069
AGACAATA	0.242 ± 0.082
AAGGGCCG	-0.18 ± 0.018
AGTTATCC	0.119 ± 0.035
ACGTGTAC	0.147 ± 0.019
AAGATACA	0.245 ± 0.033
CCACGCGA	0.0259 ± 0.0059
TGGTATAA	0.239 ± 0.0046
GAGTTCCA	-0.117 ± 0.052
CATGTTCA	0.151 ± 0.025
TGGGGGAA	0.0145 ± 0.015
CTGATATA	0.0373 ± 0.023

Sequence	PBM 8-mer E-score
ATAGTTAG	0.136 ± 0.038
GCCCGCCA	0.0111 ± 0.022
ATATTAGC	0.125 ± 0.041
CCTACCCC	0.248 ± 0.062
CATGGGTA	0.053 ± 0.028
AAGTTCGG	-0.224 ± 0.029
AAACGACT	0.24 ± 0.023
GTCGCGAC	0.291 ± 0.0036
AATTAGCC	-0.107 ± 0.095
TATATACA	0.173 ± 0.0038
ATATATGG	0.279 ± 0.025
CATCGCGA	0.056 ± 0.036
CCCCCGGG	-0.43 ± 0.042
CACATGCG	0.124 ± 0.051
CAACTCAG	-0.162 ± 0.038
ACGGATCT	-0.242 ± 0.042
CAATACAG	0.00554 ± 0.011
AAATACCT	0.11169 ± 4.2e-05
GGCCAAAC	-0.0918 ± 0.032
AACCCCAT	0.156 ± 0.03
AGGTAGCG	-0.0415 ± 0.0036
GGAAATAC	-0.0227 ± 0.051
GCATAGTA	0.234 ± 0.05
GCCCCTCA	-0.0171 ± 0.064
CTAATAGA	0.12 ± 0.054

Sequence	PBM 8-mer E-score
ACCCACGA	0.0473 ± 0.015
GCAATTGC	0.031 ± 0.021
GCCGTGTA	0.0129 ± 0.059
AATCACTC	-0.0758 ± 0.076
ATTGATGA	0.0883 ± 0.037
CGTTGCTC	-0.0317 ± 0.009
GACAGAAA	0.111 ± 0.013
GCCACCCC	0.0125 ± 0.1
GAAAATTA	0.2425 ± 0.002
GATAATCA	0.188 ± 0.037
GGGCGGGA	0.3 ± 0.018
CAGTTAAC	0.0298 ± 0.036
CCCATTGA	0.02 ± 0.063
ACCCCAAT	0.344 ± 0.025
AACGGTGG	-0.0485 ± 0.0095
AGTATAAT	0.24 ± 0.091
AGACTAGG	-0.0528 ± 0.031
GACATATA	0.0756 ± 0.061
GTATATTA	0.188 ± 0.012
CTCAGGTA	-0.158 ± 0.024
TACATGCA	0.181 ± 0.0009
CATCCTAG	0.0659 ± 0.037
GCATAACA	0.251 ± 0.042
ATATGAAT	0.269 ± 0.0035
TCACCCCA	0.368 ± 0.011
